A short description of test [1]: NCI Yeast Anticancer Drug Screen. Data for the rad50 strain (AID 155).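 Further: 0% = growth of vehicle-only cultures of the same strain.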 To be noted: S. cerevisiae rad50 strain growth inhibition, active compounds read high. The procedure, abridged:
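Compounds were tested on a yeast strain with an engineered DNA damage repair alteration; the reported value is growth inhibition normalised to vehicle treatment.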

Test [2] can be described thus: NCI Yeast Anticancer Drug Screen. Data for the mec2-1 strain (AID 157). Conditions: S. cerevisiae mec2-1 strain, active compounds read high. Put shortly: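 Using mec2-1 yeast: add compound, measure growth, express inhibition versus vehicle-treated cultures.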
Test [3] can be described thus: NCI Yeast Anticancer Drug Screen. Data for the sgs1 mgt1 strain (AID 161).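 Further: 0% = growth of cultures given vehicle only.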 To be noted: S. cerevisiae sgs1 mgt1 strain, active compounds read high. The procedure, abridged: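 Compounds are added to genetically altered yeast, and growth is compared with cultures given vehicle alone to give percent inhibition.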
Test [4] can be described thus: NCI Yeast Anticancer Drug Screen. Data for the cln2 rad14 strain (AID 165).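 Further: 0% = growth equal to vehicle treated cultures.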 To be noted: S. cerevisiae cln2 rad14 strain, active compounds read high. Put shortly:
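Yeast strain cln2 rad14, bearing defects in cell cycle control and DNA repair, serves as the test system; values reflect growth inhibition compared with vehicle.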

A short description of test [5]: NCI Yeast Anticancer Drug Screen. Data for the bub3 strain (AID 167). Conditions: S. cerevisiae bub3 mutant strain, active compounds read high. Put shortly: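 Growth of a checkpoint-deficient yeast mutant is measured after compound exposure. Values represent inhibition relative to vehicle.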
A short description of test [6]: NCI Yeast Anticancer Drug Screen. Data for the mlh1 rad18 strain (AID 175). Conditions: S. cerevisiae mlh1 rad18 strain growth inhibition, active compounds read high. The procedure, abridged: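 Steps: expose repair-defective yeast to compound; measure growth; express inhibition against vehicle-treated controls.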
Where [7] appears, read: at 5.0 µM (retest, dose inferred, filed as 0.5).
The mark [8] stands for this setting: at 50.0 µM (retest, dose inferred, filed as 5.0).

Each structure is given as a SMILES string. The panel holds about 79,000 compounds, 15% with a hit somewhere; the sample as a whole holds those more often. A number with no mark means an inactive call. Calls of active or inactive are those of the source. No stated cut-off is given here; in the data, active means growth inhibition above about 70%; inactive means the rest.

As for `C=CCCCCn1c2ccccc2c2c(C)c3c[n+](C)ccc3c(C)c21`, the growth inhibition in test [1] (setting [7]) was 99% (active); in test [1] (setting [8]), 99% (active); in test [1] (at 50.0 µM), 89.7% (active); in test [2] (setting [7]) it was 99% (active); in test [2] (setting [8]), 99% (active); in test [2] (at 50.0 µM), 91.8% (active). In addition, the growth inhibition is 97% (active) in test [3] (setting [7]); 97% (active) in test [3] (setting [8]); 90.3% (active) in test [3] (at 50.0 µM); 100% (active) in test [4] (setting [7]); 100% (active) in test [4] (setting [8]); 90.7% (active) in test [4] (at 50.0 µM). Moreover, the growth inhibition in test [5] (setting [7]) is 98% (active); in test [5] (setting [8]), 98% (active); in test [5] (at 50.0 µM) it was 91.4% (active); in test [6] (setting [7]), 98% (active); in test [6] (setting [8]), 98% (active); in test [6] (at 50.0 µM), 88.8% (active).

Regarding `CCC1C(c2cccc(OC)c2O)c2cc3c(cc2OC1N1CCCC1)OCO3` (stereo not given), the growth inhibition in test [1] (setting [7]) was 21%; in test [1] (setting [8]), 43%; in test [1] (at 50.0 µM) it was -66.2%; in test [2] (setting [7]), 22%; in test [2] (setting [8]) it was 19%; in test [2] (at 50.0 µM), -19.7%. In addition, the growth inhibition in test [3] (setting [7]) is 26%; in test [3] (setting [8]) it was 25%; in test [3] (at 50.0 µM), -52.7%; in test [4] (setting [7]) it was 31%; in test [4] (setting [8]), 45%; in test [4] (at 50.0 µM), -28.6%. The growth inhibition in test [5] (setting [7]) is 17%; in test [5] (setting [8]) it was 26%; in test [5] (at 50.0 µM), -5.3%; in test [6] (setting [7]), 22%; in test [6] (setting [8]) it was 63%; in test [6] (at 50.0 µM), -29.7%.

For `Cc1cc(O)c2c(c1)OC1(C)CCC3C(C)(C)CCCC34COC2C14` (stereo not given), the growth inhibition in test [1] (setting [7]) was 18%; in test [1] (setting [8]) it was 97% (active); in test [1] (at 50.0 µM), 89.5% (active); in test [2] (setting [7]), 16%; in test [2] (setting [8]), 98% (active); in test [2] (at 50.0 µM), 87.5% (active). The growth inhibition was 17% in test [3] (setting [7]); 98% (active) in test [3] (setting [8]); 90.6% (active) in test [3] (at 50.0 µM); 27% in test [4] (setting [7]); 98% (active) in test [4] (setting [8]); 88.5% (active) in test [4] (at 50.0 µM). Moreover, the growth inhibition in test [5] (setting [7]) is 6%; in test [5] (setting [8]), 98% (active); in test [5] (at 50.0 µM), 85.5% (active); in test [6] (setting [7]) it was 33%; in test [6] (setting [8]), 97% (active); in test [6] (at 50.0 µM), 88.6% (active).

Turning to `CC(C)CCSc1ncnc2nc[nH]c12`, the growth inhibition in test [1] (setting [7]) is 1%; in test [1] (setting [8]), 6%; in test [1] (at 50.0 µM), 48.1%; in test [2] (setting [7]), -5%; in test [2] (setting [8]) it was 3%; in test [2] (at 50.0 µM), 53.5%. Also, the growth inhibition in test [3] (setting [7]) is -1%; in test [3] (setting [8]) it was 1%; in test [3] (at 50.0 µM), 63%; in test [4] (setting [7]), -4%; in test [4] (setting [8]), 9%; in test [4] (at 50.0 µM), 29.8%. Further, the growth inhibition in test [5] (setting [7]) is -2%; in test [5] (setting [8]), 8%; in test [5] (at 50.0 µM), 73.5% (active); in test [6] (setting [7]), -1%; in test [6] (setting [8]), 6%; in test [6] (at 50.0 µM) it was 33.8%.

Regarding `C\C=C/C=C/C=C/C(=O)O`, the growth inhibition was 5% in test [1] (setting [7]); 13% in test [1] (setting [8]); 66.5% in test [1] (at 50.0 µM); 2% in test [2] (setting [7]); -4% in test [2] (setting [8]); 60.1% in test [2] (at 50.0 µM). The growth inhibition in test [3] (setting [7]) was 2%; in test [3] (setting [8]), 7%; in test [3] (at 50.0 µM), 42.3%; in test [4] (setting [7]), -2%; in test [4] (setting [8]), 3%; in test [4] (at 50.0 µM) it was 40.6%. The growth inhibition was 4% in test [5] (setting [7]); 0% in test [5] (setting [8]); 95% (active) in test [5] (at 50.0 µM); 1% in test [6] (setting [7]); 8% in test [6] (setting [8]); 45% in test [6] (at 50.0 µM).

Take `CCN(CC)CCOc1ccc(C(O)(Cc2ccc(Cl)cc2)c2ccccc2)cc1` (stereo not given): the growth inhibition in test [1] (setting [7]) was 39%; in test [1] (setting [8]) it was 90% (active); in test [1] (at 50.0 µM), 90.9% (active); in test [2] (setting [7]) it was 35%; in test [2] (setting [8]), 87% (active); in test [2] (at 50.0 µM), 83.8% (active). In addition, the growth inhibition is 58% in test [3] (setting [7]); 95% (active) in test [3] (setting [8]); 97.5% (active) in test [3] (at 50.0 µM); 56% in test [4] (setting [7]); 93% (active) in test [4] (setting [8]); 98.3% (active) in test [4] (at 50.0 µM). Further, the growth inhibition in test [5] (setting [7]) is 57%; in test [5] (setting [8]) it was 89% (active); in test [5] (at 50.0 µM), 81.2% (active); in test [6] (setting [7]), 51%; in test [6] (setting [8]), 89% (active); in test [6] (at 50.0 µM), 97.2% (active).

As to `COc1cc2c(cc1O)CCN[C@@]21CS[C@H]2c3c(OC(C)=O)c(C)c4c(c3C(COC1=O)N1C2C2c3c(cc(C)c(OC)c3O)CC([C@@H]1O)N2C)OCO4` (stereo not given in full), the growth inhibition in test [1] (setting [7]) was 98% (active); in test [1] (setting [8]) it was 99% (active); in test [1] (at 50.0 µM), 92.7% (active); in test [2] (setting [7]) it was 99% (active); in test [2] (setting [8]), 99% (active); in test [2] (at 50.0 µM) it was 94% (active). The growth inhibition in test [3] (setting [7]) was 99% (active); in test [3] (setting [8]), 99% (active); in test [3] (at 50.0 µM), 93.4% (active); in test [4] (setting [7]) it was 99% (active); in test [4] (setting [8]), 99% (active); in test [4] (at 50.0 µM), 91.6% (active). The growth inhibition was 99% (active) in test [5] (setting [7]); 99% (active) in test [5] (setting [8]); 93.2% (active) in test [5] (at 50.0 µM); 99% (active) in test [6] (setting [7]); 99% (active) in test [6] (setting [8]); 92% (active) in test [6] (at 50.0 µM).

Consider `Cc1c(C)c(O)c2c(c1O)C(=O)C=C(Cl)C2=O`, for which the growth inhibition in test [1] (setting [7]) is 99% (active); in test [1] (setting [8]), 94% (active); in test [1] (at 50.0 µM), 88.3% (active); in test [2] (setting [7]), 100% (active); in test [2] (setting [8]) it was 96% (active); in test [2] (at 50.0 µM) it was 90.2% (active). Also, the growth inhibition is 100% (active) in test [3] (setting [7]); 97% (active) in test [3] (setting [8]); 88.3% (active) in test [3] (at 50.0 µM); 45% in test [4] (setting [7]); 96% (active) in test [4] (setting [8]); 90.7% (active) in test [4] (at 50.0 µM). Also, the growth inhibition in test [5] (setting [7]) was 99% (active); in test [5] (setting [8]), 97% (active); in test [5] (at 50.0 µM) it was 87.7% (active); in test [6] (setting [7]), 99% (active); in test [6] (setting [8]), 96% (active); in test [6] (at 50.0 µM), 88.6% (active).

Turning to `Clc1cc(Cl)c2c(c1)nc(Cl)c1cc(Cl)ccc12`, the growth inhibition was -13% in test [1] (setting [7]); 1% in test [1] (setting [8]); 97% (active) in test [1] (at 50.0 µM); -13% in test [2] (setting [7]); 7% in test [2] (setting [8]); 99% (active) in test [2] (at 50.0 µM). For the same compound, the growth inhibition was -5% in test [3] (setting [7]); 1% in test [3] (setting [8]); 97.6% (active) in test [3] (at 50.0 µM); -1% in test [4] (setting [7]); 2% in test [4] (setting [8]); 98.5% (active) in test [4] (at 50.0 µM). For the same compound, the growth inhibition in test [5] (setting [7]) is -5%; in test [5] (setting [8]), 1%; in test [5] (at 50.0 µM), 98.7% (active); in test [6] (setting [7]) it was -14%; in test [6] (setting [8]), -20%; in test [6] (at 50.0 µM) it was 98.6% (active).

Turning to `O=C1/C(=C\c2ccc(Cl)cc2)SC2SC=C(c3ccc([N+](=O)[O-])cc3)N12` (stereo not given), the growth inhibition in test [1] (setting [7]) was 0%; in test [1] (setting [8]) it was 86% (active); in test [1] (at 50.0 µM), 98.3% (active); in test [2] (setting [7]), 2%; in test [2] (setting [8]), 94% (active); in test [2] (at 50.0 µM) it was 98.9% (active). The growth inhibition in test [3] (setting [7]) was -4%; in test [3] (setting [8]) it was 92% (active); in test [3] (at 50.0 µM) it was 99.2% (active); in test [4] (setting [7]), -20%; in test [4] (setting [8]) it was 86% (active); in test [4] (at 50.0 µM) it was 98% (active). The growth inhibition is -7% in test [5] (setting [7]); 86% (active) in test [5] (setting [8]); 86.8% (active) in test [5] (at 50.0 µM); 5% in test [6] (setting [7]); 92% (active) in test [6] (setting [8]); 98.6% (active) in test [6] (at 50.0 µM).

(Values after PubChem BioAssay (NCI).)
